# Data taken from PubChem BioAssay AID2782 (National Center for Advancing Translational Sciences (NCATS), 2010).
# Inconclusive results are not listed. A number with no mark means an inactive call. The source made the active and inactive calls. Calls follow the shape of the dose curve; as a rule, active = well fitted inhibition curve with a large enough effect in the polarisation, with a control signal flat (not every such curve was filed as active); inconclusive = small, poorly fitted or top-dose-only effect, or effect the other way, or a change in a side signal; inactive = no such curve, though single readings can be large or run the other way; the % refers to the polarisation.
# Test: Confirmation of Inhibitors Targeting the Menin-MLL Interaction in MLL Related Leukemias: Competition With Texas Red Labeled MLL-derived Mutant Peptide
# Settings: fluorescence polarization, Texas Red MLL peptide displacement; series mostly up to 94.6 µM; FP change, negative = inhibition: at the top concentration
# Method in brief: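 FP competition using menin at 200 nM with Texas Red-labeled mutant MLL peptide (50 nM) plus fluorescein MLL-w.t. peptide (25 nM) in 50 mM Tris-HCl pH 7.5, 50 mM NaCl, 1 mM DTT, 0.05% BSA; compound added, 1 hr ambient; polarization read per label.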
# % is scaled to controls: 0 for no effect and ±100 for the full control effect; potency is read from the fitted curve at half-maximal effect.
SMILES,"FP change, negative = inhibition",Potency
O=[N+]([O-])CC(c1ccccc1)P(=O)(c1ccccc1)c1ccccc1 (stereo unspecified),24.1%,
O=S(=O)(NCCc1c[nH]c2ccccc12)c1ccccc1,2.62% [at 288 µM],
CCCn1c(=O)c(C(=O)Nc2ccccc2C(=O)OCC)c(O)c2ccccc21,21.8% [at 288 µM],
O=C(CN1C(=O)/C(=C/c2cccc(Br)c2)SC1=S)NC1=NCCS1,,17.8 µM (active)
COc1ccc(-c2csc(NC(=S)NC(=O)/C=C/c3ccc(C(C)C)cc3)n2)cc1OC,,17.8 µM (active)
COc1cc(OC)c2ccc(=O)oc2c1C(CCN1CCOCC1)c1ccc(N(C)C)cc1 (stereo unspecified),32.5%,
COC(=O)c1cc(CNC(=O)CCCSc2ccccc2)ccc1OC,19.6%,
N=C1c2ccccc2CN1c1ccc(N2CCOCC2)c(S(=O)(=O)Nc2ccc(Cl)cc2)c1,,141 µM (active)
CN[C@H]1[C@H](O)[C@@H](O[C@@H]2[C@H](O)[C@@H](O[C@H]3OC(CN)=CC[C@H]3N)[C@@H](N)C[C@H]2N)OC[C@@]1(C)O,-11.3%,
CC1(C)CN=C(N2CCN(c3ncnc4sc5c(c34)CCCC5)CC2)S1,,14.2 µM (active)
CCOC(=O)N1CCN(Cc2nnc(-c3ccccc3C)o2)CC1,17.8%,
O=C(N1CCOCC1)N1CCN(S(=O)(=O)c2ccc(Cl)cc2)CC1,2.27%,
O=C1C(Cl)=C(NCCN2CCOCC2)C(=O)c2ncccc21,-21% [at 288 µM],
O=C(O)CCC(=O)Nc1ccc(SSc2ccc(NC(=O)CCC(=O)O)cc2)cc1,0.124% [at 288 µM],
CCCC(c1nnnn1Cc1cccs1)N1CCN(C2CCCC2)CC1 (stereo unspecified),,112 µM (active)
O=C(Nc1cc(Br)ccc1O)c1cc(-c2ccccc2)on1,,20 µM (active)
